Measurements published in PubChem BioAssay (NCI).
Compounds without any hit were thinned out: in the full panel of roughly 83,000, 20% have a hit.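 Growth was measured after 48 h exposure to one concentration of compound in 96-well plates. Values under 10 count as active.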 Values without a mark were called inactive. The source made the active and inactive calls.

Legend:
Assay in all cases: NCI-60 one-dose screen, 48 h (100 = growth as untreated, 0 = no growth, -100 = all killed)
Conditions in all cases: 10 µM unless noted
DU-145 prostate = system: DU-145 prostate
K-562 leukemia = system: K-562 leukemia
MALME-3M melanoma = system: MALME-3M melanoma
MDA-MB-231 breast = system: MDA-MB-231 breast
RXF 393 renal = system: RXF 393 renal
SF-268 CNS = system: SF-268 CNS
SF-295 CNS = system: SF-295 CNS
SF-539 CNS = system: SF-539 CNS
UACC-257 melanoma = system: UACC-257 melanoma
M14 melanoma = system: M14 melanoma

| Structure (SMILES) | growth (DU-145 prostate) | growth (K-562 leukemia) | growth (MALME-3M melanoma) | growth (MDA-MB-231 breast) | growth (RXF 393 renal) | growth (SF-268 CNS) | growth (SF-295 CNS) | growth (SF-539 CNS) | growth (UACC-257 melanoma) | growth (M14 melanoma) |
| --- | --- | --- | --- | --- | --- | --- | --- | --- | --- | --- |
| NC(=O)CSc1oc(-c2ccccc2)nc1S(=O)(=O)c1ccc(Br)cc1 | 85.6% | 91.7% | 59.4% | 52.7% | 46.5% | 72.6% | 80.7% | 45.7% | 84.7% | 83.5% |
| NC(=O)c1c(NC(=O)c2ccc3ccccc3c2)sc2c1CCC(=O)C2 | 94.4% | 14.6% | 91.1% | 67.5% | 60.7% | 31.4% | 93.4% | 25.4% | 91.6% | 37.4% |
| COC1/C=C/OC2(C)Oc3c(C)c(O)c4c(O)c(c(/C=N/Nc5ccc([N+](=O)[O-])cc5[N+](=O)[O-])c(O)c4c3C2=O)NC(=O)C(C)=C/C=C/C(C)C(O)C(C)C(O)C(C)C(OC(C)=O)C1C (stereo not given) | 39.4% | 4.82% (active) | 29.2% | -7.83% (active) | -74.3% (active) | 13.8% | 81.1% | -2.39% (active) | 34.6% | 11.4% |
| COc1ccc(-c2cc(-c3cc(OC)c(OC)c(OC)c3)c(C#N)c(=O)n2CCCCC(=O)NO)cc1 | 64.1% | 32.6% | 33.1% | 55.6% | 53.1% | 87.9% | 78.7% | 57.7% | 71.7% | 56.9% |
| CC1=C([Se]CC(OC(=O)CC[Se]c2ccccc2)C(=O)NC(C)(C)C)C(=O)c2ccccc2C1=O (stereo not given) | -94.8% (active) | -11.3% (active) | -57.2% (active) | -41.7% (active) | -87.5% (active) | -88.9% (active) | -36.2% (active) | -99% (active) | -87.3% (active) | -77.8% (active) |
| N#C/C(=C\c1c(-c2ccccc2)[nH]c2ccccc12)C(N)=O | 108% | 24% | 93% | 71.6% | 122% | 97.3% | 99.7% | 71% | 105% | 68.9% |
| COc1ccc(C/C(C)=C(\c2ccc(Cl)cc2)c2ccc(OCCN3CCCCC3)cc2)cc1 | 110% | 67.3% | 106% | 93.3% | 85.1% | 99.6% | 101% | 93.6% | 104% | 93.3% |
| C=CCn1c(SCC(=O)Nc2ccc(C(=O)/C=C/c3ccc(Cl)cc3)cc2)nnc1-c1ccc(Br)cc1 | 75.3% | 61% | 97.6% | 81.2% | 74.8% | 73.6% | 96.8% | 90.3% | 92.3% | 89.7% |
| Nc1cc(C(=O)NC[C@H]2CN(c3ccc(N4CCC(C(=O)O)CC4)cc3)C(=O)O2)ccc1Cl | 109% | 92.1% | 94% | 94.2% | 112% | 98.4% | 103% | 93.7% | 98.8% | 98.2% |
| COC(=O)c1c(C)nc(C)c2c1C(=O)C(Br)=C(NCc1ccccc1)C2=O | 38% | 21% | -75.4% (active) | 14.8% | 52.4% | 33% | 30.1% | 7.13% (active) | -7.87% (active) | 14% |
| O=C(CN1C(=O)S/C(=C\c2ccccc2)C1=O)Nc1ncc(Cc2ccccc2Cl)s1 | 87% | 97.3% | 104% | 101% | 125% | 87.9% | 100% | 94.8% | 96.9% | 102% |
| Cn1cc(-c2csc(-c3cn(C(=O)OC(C)(C)C)c4ccc(Br)cc34)n2)c2ccnc(Cl)c21 | 68.3% | 86.9% | 36.6% | 61.2% | 78.3% | 82.4% | 89.9% | 55.5% | 70.3% | 88.2% |
| CCN1C(=O)N(CC)C2C1NN=c1s/c(=C\c3ccccc3F)c(=O)n12 (stereo not given) | 2.54% (active) | 8.14% (active) | 52.6% | 15.2% | 52% | 44.6% | 12.4% | -18.1% (active) | 53.1% | 2.5% (active) |
| CCCC/C=C/[C@@H]1C[C@H]1CCO | 116% | 103% | 93.6% | 99.2% | 108% | 104% | 98.2% | 103% | 91.5% | 98.9% |
| CN(C)c1ccc(-c2c(C#N)c(N)nn2C(=O)c2ccc(NC(=O)c3ccccn3)cc2)cc1 | 102% | 66.9% | 110% | 108% | 117% | 94.1% | 99% | 92% | 112% | 84.1% |
| Cn1c(=O)cc2c3c(c(NCCCO)ccc31)C(=O)c1ccccc1-2 | 45.4% | 38.1% | 27.3% | 58.1% | 42.6% | 42.3% | 42.8% | 50% | 64.2% | 55.3% |
| COC(=O)/C=C1/SC(=Nc2ccc(C(F)(F)F)cc2)N(CCc2c[nH]c3ccc(O)cc23)C1=O | 12.7% | 19.9% | -13.8% (active) | -13.9% (active) | -50.9% (active) | -5.68% (active) | 14.2% | -37.3% (active) | 9.58% (active) | 0.0712% (active) |
| O=C(Nn1c2c(sc1=NC1CC1)C(=O)c1ccccc1C2=O)c1cc2ccc1CCc1ccc(cc1)CC2 | 33.2% | 25.9% | -64.3% (active) | 15.4% | 53.7% | 45.2% | 79.6% | 5.17% (active) | -28.6% (active) | -21.8% (active) |
| CC(C)c1ccc(-n2c(=S)[nH]c3sc4cc(O)ccc4c3c2=O)cc1 | 104% | 107% | 87.1% | 95.4% | 91.2% | 99.4% | 103% | 93.6% | 111% | 94.6% |
| O=C1/C(=C\c2ccc3nccnc3c2)SC(=S)N1CCc1ccc(O)cc1 | 59.6% | 96.9% | 75.7% | 88.7% | 93% | 90.8% | 105% | 82.2% | 81.9% | 85.5% |
| O=C1/C(=C/c2cccc(F)c2)CN(C(=O)C(Cl)Cl)C/C1=C\c1cccc(F)c1 | -81.5% (active) | -9.05% (active) | -36.2% (active) | -63.7% (active) | -89.6% (active) | -29.6% (active) | -71.2% (active) | -98.6% (active) | -42.4% (active) | -69.7% (active) |
| O=C(Nc1nc2ccccc2s1)c1ccc(F)cc1 | 108% | 90% | 96.2% | 95.5% | 107% | 114% | 103% | 102% | 108% | 110% |
| COc1ccc(/C=C(\C#N)n2nnc3ccc(Cl)cc32)cc1 | 64.5% | 21.2% | 79.5% | 76.1% | 48.7% | 76.1% | 85.7% | 53.2% | 76.3% | 58.1% |
